High-throughput results deposited in PubChem BioAssay by National Center for Advancing Translational Sciences (NCATS).
12-LOX inh: blocks human arachidonate 12S-lipoxygenase; AID 1671190; hit rate 1.1% among 580,000; purified 12hLO, xylenol orange hydroperoxide absorbance; Potency, µM (series often up to 108 µM), most hits filed as inhibitors; P18054
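Hydroperoxide product was detected by ferrous iron/xylenol orange as the 573 to 405 nm absorbance ratio. Arachidonic acid at 40 uM (final) was turned over for 30 min at room temperature by 150 nM human 12hLO, pH 7.0 Hepes buffer, after 15 min compound preincubation.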
HT1080 IDH1KD tx: kills HT-1080 cells with IDH1 knockdown; HT-1080 IDH1 knockdown viability, ATP luminescence, 48 h; Potency, µM (highest dose often 46.1 µM), actives largely listed as cytotoxic; hit rate 2% among 360,000; AID 686971
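Cytotoxicity counter-line: IDH1KD HT-1080, 48 h, CellTiter-Glo. Curves classed by r2, magnitude and activity.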
DT40 TDP1 CPT: growth inhibition of DT40 Tdp1-/-;hTDP1 cells with camptothecin (screen for TDP1 inhibitors); chicken DT40 Tdp1-/-;hTDP1 cells + 20 nM CPT, ATP luminescence, 48 h; Potency, µM (highest dose often 46.2 µM), hits mostly inhibitors; hit rate 12% among 420,000; further: nearly all actives have a fitted effect of over 55% in size
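Chicken DT40 Tdp1-/- cells complemented with human TDP1, 400 cells/well, exposed to compounds plus 20 nM camptothecin for at least 48 h at 37 C; viability read as ATP content by CellTiter-Glo luminescence.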
IL1B secr inh: blocks inflammasome-driven IL-1 beta release | hit rate 4.7% among 360,000 | activity change, % at 57.5 µM | AID 743279 | THP-1 LPS/ATP IL-1B secretion, AlphaLISA, 16 h; stronger effect = lower value; in the data active means activity change below about -50%; inconclusive means mostly about -30% to -49%
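Secreted IL-1B measured by AlphaLISA bead assay after 16 h compound exposure of THP-1 cells; compounds (final up to 57.5 uM) added 1 h before LPS (250 ng/mL) and ATP (1.25 mM) stimulation; lower signal means less secretion.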
TDP1 cell noCPT: qHTS for Inhibitors of human tyrosyl-DNA phosphodiesterase 1 (TDP1): qHTS in cells in absence of CPT; Potency, µM (series often up to 46.2 µM), hits mostly inhibitors; DT40 Tdp1-/- hTDP1 cells, no CPT, ATP luminescence, 48 h; hit rate 15% among 420,000; AID 686978, 2013; further: nearly all actives have a fitted effect of over 55% in size
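Readout: luminescence from CellTiter-Glo after 30 min in the dark at RT. Cells: DT40 Tdp1-/- with stable hTDP1, 400/well. Exposure: compounds alone, ≥48 hr, 37 °C.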
HT1080-NT tox: kills 2HG-producing HT-1080-NT fibrosarcoma cells; HT-1080-NT fibrosarcoma viability, CellTiter-Glo ATP luminescence, 48 h; Potency, µM (highest dose often 46.1 µM), hits mostly cytotoxic; hit rate 1.6% among 360,000; AID 686970;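 further: NT is the 2HG producing partner of a matched IDH1 knockdown line; nearly all actives have a fitted effect of over 55% in size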
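Fibrosarcoma NT cells, 750 per well in 5% FBS RPMI, were exposed to compound for 48 hours. Viability: CellTiter-Glo luminescence.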
Numbers stand for hits; n = inactive; u = inconclusive; x = no result given; [ ] = another dose, or the depositor's remark. The full list was thinned out, with hits kept by preference. Unless noted, the call rests on the fitted dose curve; in most records, active means well fitted curve in the direction sought with a large enough effect; inconclusive means small, poorly fitted or top-dose-only effect, or another doubt; inactive means no such curve, though single readings can be large; an effect the other way counts as inactive or inconclusive.

SMILES	12-LOX inh	HT1080 IDH1KD tx	DT40 TDP1 CPT	IL1B secr inh	TDP1 cell noCPT	HT1080-NT tox
Cc1cc(C(=O)N2CCCCC2)c2c(C3CCCN3)noc2n1 (centres undefined)	n[6.33 µM]	x	x	x	x	x
C=CCSc1nc2ccccc2c(=O)n1C1CCOC(C)(C)C1 (centres undefined)	n	n	16µM	n	23µM	n
Cc1ccc(-c2noc(Cn3nc(C)c(S(=O)(=O)N4CCc5ccccc54)c3C)n2)cc1	n	x	x	x	x	x
COc1ccc(CCC(=O)Nc2ncc(C)s2)cc1OC	n	n	n	n	n	n
Cc1ccccc1CC1(CO)CCCN(C(=O)c2ccc(F)cc2)C1 (centres undefined)	n	n	u	n	u	n
CC(C)=C/C(C)=N/Nc1ccc(S(N)(=O)=O)cc1[N+](=O)[O-]	n	x	x	x	x	x
COC(=O)c1ccc(COc2ccc(/C=C(\C#N)c3nc4ccccc4[nH]3)cc2OC)o1	n	n	7.3µM	n	5.8µM	n
O=c1ccc(-c2ccccc2)nn1Cc1c(F)cccc1Cl	n	x	18µM	x	u	x
COCCNC(=O)C1(C)Cc2c(-c3ccc4c(c3)OCO4)ccnc2O1 (centres undefined)	n	18.4µM	11.6µM	n	8.2µM	u
N#C/C(=C\c1ccccc1OC(=O)c1cccc2ccccc12)C(=O)Nc1ccccc1C(F)(F)F	n	x	x	x	x	x
CCOC(=O)C1(CCc2ccccc2)CCN(Cc2ccccn2)CC1	n	u	n	n	u	n
COc1ccc(-n2c(C(C)n3nc(C)c([N+](=O)[O-])c3C)n[nH]c2=S)cc1 (centres undefined)	u	n	n	n	n	n
Cc1ccccc1-n1c(C)nnc1SCC(=O)Nc1c(C#N)c(C)c(C)n1Cc1ccco1	n	x	x	x	x	x
CCc1nnc(NC(=O)c2ccc3ccccc3n2)s1	n	n	u	n	18.4µM	n
CN1CC2(CCN(C(=O)C3CC3)CC2)CC1C(=O)N1CCOCC1 (centres undefined)	n	x	x	x	x	x
Cc1ccc(C2Cn3cnc(C(=O)N4CCC(C(=O)NC(C)c5ccccc5)CC4)c3CO2)cc1 (centres undefined)	n	x	x	x	x	x
Cc1ccc(NC(=O)CSc2ccc(N3CCC(C(=O)N4CCCCC4)CC3)nn2)cc1C	n	x	x	x	x	x
CCn1c(O)c(N=NC(=O)c2cccs2)c2ccccc21	n	n	23µM	n	15µM	n
CC1(C(=O)Nc2ccc(F)c(Cl)c2)Cc2c(-c3cccc(C(F)(F)F)c3)ccnc2O1 (centres undefined)	u	u	u	n	u	u
COc1cccc(-c2c(NC(=O)c3ccc(C)cc3)oc3ccccc3c2=O)c1	n	x	x	x	x	x
CCOc1ccc(-n2nnnc2CNS(=O)(=O)c2ccccc2Cl)cc1	n	x	x	x	x	x
CCCc1nc2c(=O)n(C)c(=O)nc-2n(C)n1	n	2.06µM	1.64µM	-105.6	1.16µM	3.66µM
COc1ccc(CNCc2ccc(F)cc2)c(OC)c1	n	n	n	n	u	n
COc1ccccc1N1CCN(c2ncnc3c2oc2ccccc23)CC1	n	u	3.7µM	n	5.2µM	u
CN(C)[C@@H]1CC[C@@]23CCCN2C(=O)CCC[C@H]3[C@H]1Cc1ccccc1	n	x	x	x	x	x
COc1ccccc1N=C(C)C1=C(O)CC(c2ccccc2)CC1=O (centres undefined)	n	u	0.52µM	n	0.82µM	u
CC(C)N1CCc2c(sc(NC(=O)c3cc(-c4cccs4)nc4ccccc34)c2C(N)=O)C1	x	u	18µM	n	9.2µM	u
O=C(Nc1ccc2c(c1)CCCN2C(=O)c1ccco1)c1cc([N+](=O)[O-])ccc1Cl	u	u	u	-86.9	u	n
OC(c1ccc(F)c(F)c1)c1nc(-c2cccc(F)c2)cs1 (centres undefined)	u	u	15µM	n	u	u
COc1ccc(Cl)cc1NC(=O)Nc1cccc([N+](=O)[O-])c1C	u	n	u	n	23µM	n
